The campaign covered roughly 39,000 compounds. About 3,300 (8.5%) were called active. This is one part of a sample in which actives are shown more often than they occur.

Cytotoxicity call data for 63 compounds are collected here from the antibiotic and cytotoxicity screens of Wong et al. (2023).

This test deals with HepG2. The experiment in a line: cytotoxicity call (relative viability < 0.9). Particulars: 10 µM.
On to `COc1ccc2[nH]c(=O)[nH]c(=O)c2c1`, for which the cytotoxicity call is “active”.

Turning to `C[C@@H]1CN([C@H](C)CO)C(=O)c2c(c3ccccc3n2C)-c2ccccc2CO[C@H]1CN(C)Cc1cccc(F)c1`, the cytotoxicity call was “inactive”. Turning to `Cc1ccc(S(=O)(=O)Nc2ccc3c(c2)C(=O)N([C@@H](C)CO)C[C@H](C)[C@@H](CN(C)Cc2ccc(Oc4ccccc4)cc2)O3)cc1`, the cytotoxicity call was “inactive”.

Take `C[C@@H]1CN([C@@H](C)CO)C(=O)c2cc(NC(=O)Nc3ccc(C(F)(F)F)cc3)ccc2O[C@@H](C)CCCCO[C@@H]1CN(C)S(=O)(=O)c1ccccc1`: the cytotoxicity call was “inactive”. With `Cc1ccc(S(=O)(=O)N[C@H]2CC[C@@H](CC(=O)NCc3ccc(Cl)c(Cl)c3)O[C@@H]2CO)cc1`, the cytotoxicity call is “inactive”. For `C[C@@H]1CN([C@H](C)CO)S(=O)(=O)c2ccc(C#CCN(C)C)cc2O[C@H]1CN(C)C(=O)c1ccccc1F` the value was “inactive”. Take `Cc1noc(C)c1NC(=O)Nc1ccc2c(c1)CC(=O)N([C@@H](C)CO)C[C@H](C)[C@@H](CN(C)S(=O)(=O)c1cccs1)O2`: the cytotoxicity call is “inactive”. `Cc1ccc(NC(=O)n2c3ccccc3c3ccccc32)cc1`: the cytotoxicity call was “active”. Turning to `CC(=O)OC1C(=O)C2(C)C(O)CC3OCC3(OC(C)=O)C2C(OC(=O)c2ccccc2)C2(O)CC(OC(=O)C(O)C(NC(=O)c3ccccc3)c3ccccc3)C(C)=C1C2(C)C` (stereo not drawn), the cytotoxicity call was “active”. Next, `Cc1ccc(=O)[nH]n1`: “inactive”; `CC(C)(C)Oc1ccc(O)cc1`: “inactive”; `COc1ccccc1C#Cc1cnc2c(c1)C(=O)N([C@H](C)CO)C[C@@H](C)[C@@H](CN(C)C(=O)CC1CC1)O2`: “inactive”. For `Cc1noc(C)c1NC(=O)Nc1ccc2c(c1)C(=O)N([C@H](C)CO)C[C@H](C)[C@@H](CN(C)Cc1ccccc1)OCCCC[C@H](C)O2` the value was “inactive”; for `CCC(C)(C)C(=O)C(=O)N1CCCC[C@H]1C(=O)O[C@@H](CCc1ccc(OC)c(OC)c1)c1cccc(OCC(=O)NCCc2ccc(O)cc2)c1`, “inactive”. As for `Cc1cccn2c(CN)cnc12`, the cytotoxicity call was “inactive”. For `CCOC(=O)CCn1cc(F)c(=O)[nH]c1=O` the value was “inactive”. For `C=CCN1C(=O)[C@]2(O[C@H](CCO)[C@@H]([Si](C)(C)c3ccc(OC)cc3)[C@@H]2C)c2cc(NC(=O)[C@H](C)O)ccc21` the value was “inactive”. As for `C[C@H]1CN([C@@H](C)CO)C(=O)c2cc(NC(=O)Nc3ccc(C(F)(F)F)cc3)ccc2O[C@@H]1CN(C)C(=O)NC1CCCCC1`, the cytotoxicity call was “inactive”. Consider `C[C@H](CO)N1C[C@H](C)[C@@H](CN(C)CC2CCCCC2)OCCCC[C@H](C)Oc2ccc(NS(=O)(=O)c3ccc(Cl)cc3)cc2C1=O`, for which the cytotoxicity call was “inactive”.

`C[C@H]1CN([C@@H](C)CO)C(=O)Cc2cc(NC(=O)CCC(F)(F)F)ccc2O[C@@H]1CN(C)S(C)(=O)=O`: the cytotoxicity call is “inactive”. With `CC(C)NC(=O)N(C)C[C@H]1Oc2ccc(NS(=O)(=O)c3cccs3)cc2C(=O)N([C@H](C)CO)C[C@H]1C`, the cytotoxicity call is “inactive”. Take `Cc1noc(C)c1NC(=O)Nc1ccc2c(c1)C(=O)N([C@@H](C)CO)C[C@@H](C)[C@H](CN(C)C(=O)Nc1ccc3c(c1)OCO3)OCCCC[C@H](C)O2`: the cytotoxicity call is “inactive”. As for `CN(C)CCCNC(=O)C[C@H]1CC[C@@H]2[C@H](COc3ccc(NC(=O)c4ccc5c(c4)OCO5)cc3C(=O)N2C)O1`, the cytotoxicity call was “inactive”. Turning to `O=C1c2cccc(O)c2C(=O)c2c(O)cccc21`, the cytotoxicity call was “active”. `COc1ccc(S(=O)(=O)N(C)C[C@H]2OCCCC[C@@H](C)Oc3ccc(NC(=O)C4CCCCC4)cc3C(=O)N([C@@H](C)CO)C[C@H]2C)cc1`: the cytotoxicity call was “inactive”. For `Cc1ccc(S(=O)(=O)N(C)C[C@@H]2Oc3c(NC(=O)C4CCOCC4)cccc3C(=O)N([C@@H](C)CO)C[C@@H]2C)cc1` the value was “inactive”. For `C[C@@H]1CN([C@@H](C)CO)C(=O)c2cc(NC(=O)NC3CCCCC3)ccc2O[C@@H](C)CCCCO[C@@H]1CN(C)Cc1ccncc1` the value was “inactive”; for `CC[C@H]1OC(=O)[C@H](C)[C@@H](O[C@H]2C[C@@](C)(OC)[C@@H](O)[C@H](C)O2)[C@H](C)[C@@H](O[C@@H]2O[C@H](C)C[C@H](N(C)C)[C@H]2O)[C@](C)(OC)C[C@@H](C)C(=O)[C@H](C)[C@@H](O)[C@]1(C)O`, “inactive”; for `Cc1ccc(S(=O)(=O)Nc2ccc3c(c2)C(=O)N([C@H](C)CO)C[C@@H](C)[C@H](CN(C)Cc2ccc(Cl)c(Cl)c2)OCCCC[C@@H](C)O3)cc1`, “active”.

For the compound `Cc1ccc(S(=O)(=O)Nc2ccc3c(c2)C(=O)N([C@H](C)CO)C[C@H](C)[C@H](CN(C)Cc2ccc(C(F)(F)F)cc2)OCCCC[C@@H](C)O3)cc1`, the cytotoxicity call is “active”.

As to `Cc1noc(C)c1NC(=O)Nc1ccc2c(c1)CC(=O)N([C@@H](C)CO)C[C@H](C)[C@H](CN(C)Cc1ccc(C(F)(F)F)cc1)O2`, the cytotoxicity call is “inactive”. Regarding `O=S(=O)(NCC[C@H]1CC[C@H](NS(=O)(=O)c2ccccc2Cl)[C@@H](CO)O1)c1ccc(F)cc1`, the cytotoxicity call is “active”.

For the compound `C[C@@H]1CN([C@H](C)CO)C(=O)c2cc(NC(=O)NC3CCCCC3)ccc2O[C@@H](C)CCCCO[C@@H]1CN(C)Cc1ccc2c(c1)OCO2`, the cytotoxicity call was “active”. For `OCC(O)C(O)CO` (stereo not drawn) the value was “inactive”; for `C[C@H]1CN([C@@H](C)CO)C(=O)c2c(c3ccccc3n2C)-c2ccccc2CO[C@@H]1CN(C)Cc1cccc(C(=O)O)c1`, “inactive”; for `O=C(C[C@@H]1CC[C@H]2[C@@H](COC[C@@H](O)CN2S(=O)(=O)c2cccc(Cl)c2)O1)NC1Cc2ccccc2C1`, “inactive”. Next, `C[C@@H]1CCCCO[C@@H](CN(C)S(=O)(=O)c2ccc(Cl)cc2)[C@H](C)CN([C@@H](C)CO)C(=O)c2cc(NS(=O)(=O)c3ccc(Cl)cc3)ccc2O1`: “inactive”; `COc1cc(O)c2c(=O)cc(C)oc2c1CC=C(C)C`: “inactive”. For `C[C@@H]1CN([C@H](C)CO)C(=O)c2cc(NC(=O)Nc3ccc(C(F)(F)F)cc3)ccc2O[C@@H](C)CCCCO[C@@H]1CN(C)Cc1ccncc1` the value was “active”.

As to `C=CCOC(=O)[C@H]1[C@@H]2C(=O)O[C@@H](c3ccccc3)[C@@H](c3ccccc3)N2[C@@H](c2ccc(OCCOC(=O)[C@@H]3C[C@@H]4C(=O)N[C@@H](CC(C)C)C(=O)N4[C@@H]3c3cccc(OCCO)c3)cc2)[C@]12C(=O)Nc1ccccc12`, the cytotoxicity call was “inactive”. In the case of `COCC#Cc1ccc2c(c1)O[C@H](CN(C)S(=O)(=O)c1ccc(OC)cc1)[C@H](C)CN([C@H](C)CO)S2(=O)=O`, the cytotoxicity call was “inactive”. For `C[C@@H]1NC(=O)[C@@H](N)CNC(=O)[C@H]([C@H]2CCN=C(N)N2)NC(=O)/C(=C\NC(N)=O)NC(=O)[C@H](CNC(=O)C[C@@H](N)CCCN)NC1=O` the value was “inactive”; for `COc1ccc(NC(=O)Nc2ccc3c(c2)CC(=O)N([C@H](C)CO)C[C@@H](C)[C@H](CN(C)Cc2ccc(Oc4ccccc4)cc2)O3)cc1`, “active”; for `C[C@@H]1CN([C@H](C)CO)C(=O)c2cc(NC(=O)Nc3cccc4ccccc34)ccc2O[C@H]1CN(C)C(=O)Nc1cccc2ccccc12`, “inactive”. Next, `C[C@@H]1CN([C@@H](C)CO)C(=O)c2cc(NC(=O)Nc3ccc(F)cc3)ccc2O[C@@H]1CN(C)C(=O)Nc1ccc(C(F)(F)F)cc1`: “inactive”. Next, `c1ccc(CNc2ccc3c(ccc4c5ccccc5[nH]c34)n2)cc1`: “active”. `COc1ccc(NC(=O)Nc2ccc3c(c2)C(=O)N([C@@H](C)CO)C[C@H](C)[C@@H](CN(C)C(=O)CCC(F)(F)F)OCCCC[C@@H](C)O3)cc1`: the cytotoxicity call is “inactive”. Next, `Cc1c[nH]c2ccccc12`: “inactive”. As for `CNC(=O)N1CCN(Cc2cnn(C)c2)C[C@]2(CCCC(=O)N2)C1`, the cytotoxicity call is “inactive”. With `C[C@H](CO)N1C[C@H](C)[C@@H](CN(C)CC2CCCCC2)Oc2ccc(NC(=O)Cc3cn(C)c4ccccc34)cc2CC1=O`, the cytotoxicity call is “inactive”.

Consider `C[C@@H]1CN([C@@H](C)CO)C(=O)c2cc(NC(=O)Nc3ccc(F)cc3)ccc2O[C@H]1CN(C)Cc1ccc(-c2ccccc2)cc1`, for which the cytotoxicity call was “active”. `Cc1ccc(S(=O)(=O)Nc2cccc3c2O[C@@H](CN(C)S(=O)(=O)c2ccc(F)cc2)[C@H](C)CN([C@H](C)CO)C3=O)cc1`: the cytotoxicity call was “inactive”. For `COc1ccc(NC(=O)Nc2ccc3c(c2)C(=O)N([C@H](C)CO)C[C@@H](C)[C@@H](CN(C)Cc2ccc(C(F)(F)F)cc2)OCCCC[C@H](C)O3)cc1` the value was “inactive”. For `C[C@@H]1CN([C@H](C)CO)C(=O)Cc2cc(NC(=O)Cc3cn(C)c4ccccc34)ccc2O[C@H]1CN(C)Cc1ccc(C(=O)Nc2ccccc2N)cc1` the value was “inactive”; for `C[C@@H]1CN([C@@H](C)CO)C(=O)c2cc(NC(=O)C3CC3)ccc2O[C@H]1CN(C)S(=O)(=O)c1ccc(Cl)cc1`, “inactive”; for `C[C@@H]1CN([C@@H](C)CO)C(=O)c2cc(NC(=O)NC3CCCCC3)ccc2O[C@@H](C)CCCCO[C@@H]1CN(C)C(=O)Nc1ccccc1`, “inactive”. For `C[C@@H]1CN([C@@H](C)CO)C(=O)c2cc(NC(=O)Nc3ccccc3)ccc2O[C@@H](C)CCCCO[C@@H]1CN(C)S(=O)(=O)c1ccc(Cl)cc1` the value was “inactive”; for `Cc1noc(C)c1NC(=O)N(C)C[C@H]1Oc2ccc(NC(=O)Nc3ccc(C(F)(F)F)cc3)cc2CC(=O)N([C@@H](C)CO)C[C@@H]1C`, “inactive”. As to `C[C@H](CO)N1C[C@H](C)[C@H](CN(C)C(=O)Nc2ccc(C(F)(F)F)cc2)Oc2c(NC(=O)Nc3ccc(C(F)(F)F)cc3)cccc2C1=O`, the cytotoxicity call is “active”.

Take `CS(=O)(=O)N1C[C@H](O)COC[C@H]2O[C@@H](CC(=O)NCc3ccccc3)CC[C@@H]21`: the cytotoxicity call was “inactive”. Take `CC(C)NC(=O)N(C)C[C@@H]1OCCCC[C@@H](C)Oc2ccc(NC(=O)C3CCCCC3)cc2C(=O)N([C@H](C)CO)C[C@H]1C`: the cytotoxicity call was “inactive”. For the compound `C[C@@H]1CCCCO[C@H](CN(C)S(C)(=O)=O)[C@@H](C)CN([C@H](C)CO)C(=O)c2cc(NS(=O)(=O)c3cn(C)cn3)ccc2O1`, the cytotoxicity call was “inactive”. Turning to `COc1ccc(S(=O)(=O)Nc2cccc3c2O[C@H](CN(C)C(=O)Nc2cccc4ccccc24)[C@H](C)CN([C@@H](C)CO)C3=O)cc1`, the cytotoxicity call was “inactive”.
